# Experimental data: the supplement of paper PMC7057948, “A genome-wide approach for identification and characterisation of metabolite-inducible systems” (Nature Communications, 2020)
# Test system: HpdA/P_H16_RS24175 L-tyrosine biosensor (pEH158)
# Assay: relative induction of RFP reporter vs primary effector (background-corrected); higher = stronger activation of the biosensor
# Conditions: inducer concentration 5 mM; 6 h; Cupriavidus necator H16; minimal medium + 0.4% gluconate
# Experimental: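 C. necator H16 strains, each carrying one of 21 transcription factor/inducible promoter–mRFP biosensor plasmids, were grown in minimal medium in 96-well plates (robotic platform). Each was exposed to 46 structurally or metabolically related compounds at 5 mM at 30 °C. OD-normalised RFP fluorescence was read 6 h later and expressed as relative induction (%) = 100 × (FL compound − FL uninduced)/(FL primary inducer − FL uninduced); mean of n=4.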
# 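Further: RFP excited at 585 nm with emission read at 620 nm, culture medium blanks subtracted from fluorescence and absorbance prior to normalisation.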
row,SMILES,relative induction of RFP reporter [%]
1,N[C@@H](CC(=O)O)C(=O)O [L-aspartate],-0.107
2,O=C(O)C1=C[C@@H](O)[C@@H](O)[C@H](O)C1 [shikimate],0.167
3,CC(=O)CCC(=O)O [levulinic acid],-0.244
4,O=CC(=O)O [glyoxylate],-0.0503
